Screening data deposited in PubChem BioAssay by National Center for Advancing Translational Sciences (NCATS).
A selection: hits, their analogues and other compounds. The true share with any hit is near 19%.
Pf growth 96h: P. falciparum growth inhibition at 96 hour, primary screen for plastid delayed-death inhibitors. P. falciparum luciferase reporter growth, 96 h. Potency, µM (highest dose often 28.7 µM), inactives show at the top dose activity change, negative = inhibition, usual class: inhibitors. hit rate 6.9% among 320,000; also: potency is read from the fitted curve at half-maximal effect; % is scaled to controls: 0 for no effect and ±100 for the full control effect
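P. falciparum expressing integrated firefly luciferase grown in erythrocytes (2% hematocrit, 0.05% parasitemia final) with compounds for 96 hours at 37 C, 5% CO2. Growth inhibition read as loss of luminescence after adding luciferase detection reagent.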
Pf growth 48h: P. falciparum growth inhibition at 48 hours (one generation); P. falciparum luciferase growth in erythrocytes, 48 h; hit rate 5.9% among 310,000; Potency, µM (top dose mostly 28.7 µM), without a hit: top-dose activity change, negative = inhibition, usual class: inhibitors; AID 504832; also: potency is read from the fitted curve at half-maximal effect; % is scaled to controls: 0 for no effect and ±100 for the full control effect
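In quantitative HTS format, infected erythrocytes bearing luciferase-reporter parasites were treated for a single generation at 37 C. Luminescence after adding detection reagent served as the growth measure.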
MARV entry inh: inhibitors of Marburg virus binding or cell entry; Potency, µM (titrated, usually from 37.8 µM), without a hit: top-dose activity change, negative = inhibition, actives largely listed as inhibitors; hit rate 1.8% among 300,000; Marburg virus pseudotyped entry inhibition, cell reporter; calls by dose curve; tested in HEK293 cells; also: potency is read from the fitted curve at half-maximal effect; % is scaled to controls: 0 for no effect and ±100 for the full control effect
LASV entry inh: inhibitors of Lassa virus binding or cell entry; Lassa virus pseudotype entry inhibition, cell reporter; Potency, µM (titrated, usually from 37.9 µM), for inactives: at the highest dose activity change, negative = inhibition, actives largely listed as inhibitors; hit rate 1.2% among 300,000; AID 540256; calls by dose curve; tested in HEK293 cells; also: potency is read from the fitted curve at half-maximal effect; % is scaled to controls: 0 for no effect and ±100 for the full control effect; nearly all actives have a fitted effect of over 50% in size
Shiga toxin inh: blocks Shiga toxin action in Vero cells. inhibition, % at 38.7 µM. AID 2315. Vero cells, Shiga toxin protein synthesis inhibition reporter. hit rate 9.2% among 290,000; in the data active = inhibition mostly above about 28%, no sharp cut-off; inactive = mostly below about 43%; also: 0% is about no effect
CHX counter: counter-screen hit for Shiga toxin inhibitors, cycloheximide; cell reporter, cycloheximide protein synthesis inhibition counterscreen; hit rate 12% among 300,000; AID 2314; max response, %; in the data active = max response mostly above about 13%, no sharp cut-off; inactive = mostly below about 14%; also: read at 38.3 µM for the half of the compounds with a filed dose; 0% is about no effect
Numbers without * were called inactive; [ ] = remark or other dose. Unless noted, calls follow the shape of the dose curve; as a rule, active = well fitted inhibition curve with a large enough effect; inconclusive = small, poorly fitted or top-dose-only effect, or another doubt; inactive = no such curve, though single readings can be large or run the other way.

Results for COc1cccc(C2=Nn3c(nnc3-c3ccc(OC)c(OC)c3)SC2)c1 ?
Shiga toxin inh: 7; CHX counter: 3

How did O=C(Cn1c(=O)oc2cc(S(=O)(=O)N3CCCC3)ccc21)Nc1cccc(C(F)(F)F)c1 do in these assays?
Pf growth 96h: 12µM*; Pf growth 48h: 36%; MARV entry inh: inconclusive; LASV entry inh: inconclusive; Shiga toxin inh: 14; CHX counter: 12

What do the screens show for `Cc1cc(OI)c(C(C)C)cc1-c1cc(C(C)C)c(OI)cc1C`?
Pf growth 96h: 6.7µM*; Pf growth 48h: inconclusive; Shiga toxin inh: -5; CHX counter: -3

How did Cc1nc(-c2ccc(Cl)cc2)sc1C1(C)CC(c2ccc(F)cc2)=NO1 (centres undefined) do in these assays?
Pf growth 96h: 44%; Pf growth 48h: 8%; Shiga toxin inh: 47*; CHX counter: 25*

Results for COc1ccc(-c2nc(-c3ccccn3)no2)cc1 ?
Pf growth 96h: 59%; Pf growth 48h: -81%; MARV entry inh: 0.29µM*; LASV entry inh: inconclusive; Shiga toxin inh: -19; CHX counter: -9

Results for Cc1cn(C2OC(COC(=O)c3ccccc3)C(O)C2Cl)c(=O)[nH]c1=O (centres undefined) ?
Pf growth 96h: 10%; Pf growth 48h: 11%[1.15 µM]; Shiga toxin inh: 11; CHX counter: -5

How did O=C(N/N=C\c1ccccc1)c1ccccc1-n1cccc1 do in these assays?
Pf growth 96h: inconclusive; Pf growth 48h: inconclusive; MARV entry inh: 5%[46.1 µM]; LASV entry inh: 5%; Shiga toxin inh: 4; CHX counter: 26

Results for CCOC(=O)c1ccc(NC(=O)N2CCN(CCc3ccccc3)CC2)cc1 ?
Pf growth 48h: inconclusive; MARV entry inh: inconclusive; LASV entry inh: 1%; Shiga toxin inh: 12; CHX counter: 20*

Results for O=C(O)C1CCCCC1C(=O)NCCc1cccc(Cl)c1 (centres undefined) ?
Pf growth 96h: 3%; Pf growth 48h: 28%; MARV entry inh: inconclusive; LASV entry inh: 19%; Shiga toxin inh: 1; CHX counter: -1

What do the screens show for `COc1ccc(-c2cc(=O)c3cc(OC)ccc3[nH]2)cc1`?
Pf growth 96h: 67%; Pf growth 48h: 131%; MARV entry inh: -14%; LASV entry inh: -3%; Shiga toxin inh: 94*; CHX counter: 61*

Results for CCCCNCc1cc(Cl)c(OCCC)c(OCC)c1 ?
Pf growth 96h: 8.3µM*; MARV entry inh: inconclusive; LASV entry inh: 52%[14.3 µM]; Shiga toxin inh: -19; CHX counter: -5

What do the screens show for `COc1nc(-c2ccc(Cl)cc2)nnc1C`?
Pf growth 96h: 55%; Pf growth 48h: -18%; MARV entry inh: inconclusive; LASV entry inh: 0%[46.1 µM]; Shiga toxin inh: 10; CHX counter: 15*

What do the screens show for `C/C(CC(=O)Nc1cccnc1)=N\NC(=O)c1ccc([N+](=O)[O-])c(Cl)c1`?
Pf growth 96h: -10%; Pf growth 48h: 17%; MARV entry inh: 14%; LASV entry inh: -4%; Shiga toxin inh: 18; CHX counter: 7

How did CCOC(=O)C1=C(C)NC2=C(C(=O)CC(C)(C)C2)C1c1ccc(N(C)C)cc1 (centres undefined) do in these assays?
Pf growth 96h: inconclusive; Pf growth 48h: 12µM*; MARV entry inh: -2%; LASV entry inh: -9%; Shiga toxin inh: -2; CHX counter: -2

Results for Cc1ccc(NCC(=O)N/N=C/c2ccc(-c3cccc(C(F)(F)F)c3)o2)cc1 ?
Pf growth 96h: -18%; Pf growth 48h: 4%; MARV entry inh: -1%; LASV entry inh: inconclusive; Shiga toxin inh: -7; CHX counter: -2

Results for COc1ccc(S(=O)(=O)N2CCN(CCCOc3ccc(F)cc3)CC2)cc1OC ?
Pf growth 96h: 4.7µM*; Pf growth 48h: inconclusive; MARV entry inh: 10µM*; LASV entry inh: inconclusive; Shiga toxin inh: 3; CHX counter: -1

Results for COc1ccc(CCNC(=O)c2cc3c(=O)n4ccccc4nc3n(C3CCCCC3)c2=N)cc1OC ?
Pf growth 96h: 10µM*; Pf growth 48h: inconclusive; Shiga toxin inh: -12; CHX counter: -11

Results for CCOP(=O)(OCC)c1nc(-c2cccc3ccccc23)oc1N1CCOCC1 ?
Pf growth 96h: inconclusive; Pf growth 48h: inconclusive; MARV entry inh: inconclusive; LASV entry inh: inconclusive; Shiga toxin inh: -2; CHX counter: -3

How did NC1=NC(=O)/C(=C/c2cc(Br)c(O)c(Br)c2)S1 do in these assays?
Pf growth 96h: inconclusive; Pf growth 48h: 5%; Shiga toxin inh: 108; CHX counter: 35

How did COC(C[C@@H](O)CC(=O)[C@@H](C)OCc1ccccc1)OC do in these assays?
Pf growth 96h: 43%; Pf growth 48h: 61%; Shiga toxin inh: 10; CHX counter: -2

How did O=P(/C(=N/O)Sc1ccccc1)(N1CCOCC1)N1CCOCC1 do in these assays?
Pf growth 96h: -14%; Pf growth 48h: inconclusive; MARV entry inh: -6%; LASV entry inh: 6%; Shiga toxin inh: -15; CHX counter: -1

Results for CCc1nccn1-c1cc(C(C)(C)C)nc2c(-c3ccc(Cl)cc3)cnn12 ?
Pf growth 96h: 13µM*; Pf growth 48h: 50%; MARV entry inh: 10%; LASV entry inh: 11%; Shiga toxin inh: 22; CHX counter: 19

Results for CCCCS(=O)(=O)N1CCC(C(=O)Oc2ccccc2OC)CC1 ?
Pf growth 96h: 0%; Pf growth 48h: 6%; Shiga toxin inh: -8; CHX counter: -2

How did COc1ccc(NC(=O)COC(=O)Cn2cnc3ccccc32)cc1 do in these assays?
MARV entry inh: 1%; LASV entry inh: 3%

What do the screens show for `O=C(Cn1ccc(NC(=O)OCc2ccccc2)nc1=O)NCCc1ccccn1`?
Pf growth 96h: -18%; Pf growth 48h: 30%

What do the screens show for `COc1cccc(C2C(C#N)=C(N)N(N(C)C)C3=C2C(=O)CC(C)(C)C3)c1OC` (centres undefined)?
Pf growth 96h: -7%; Pf growth 48h: inconclusive; MARV entry inh: 6%; Shiga toxin inh: -4; CHX counter: -2

Results for C=CCN(c1ccccc1)S(=O)(=O)c1cccc(C(=O)N(CC)CC(=O)Nc2c(F)cccc2F)c1 ?
Pf growth 96h: -16%; Pf growth 48h: inconclusive; MARV entry inh: inconclusive; LASV entry inh: 18µM*; Shiga toxin inh: 8; CHX counter: 1

What do the screens show for `O=C1Cc2cc(NS(=O)(=O)c3ccc(F)cc3)cc3c2N1CCC3`?
Pf growth 96h: 18%; Pf growth 48h: -3%; MARV entry inh: 8%; LASV entry inh: 1%

Results for CCOC(=O)NN=C1c2ccccc2-c2ccccc21 ?
Pf growth 96h: 10µM*; Pf growth 48h: 25%; MARV entry inh: 7%; LASV entry inh: -26%; Shiga toxin inh: 11; CHX counter: -1
